The target of assay [1] is T1, Tyrosine-protein kinase receptor TYRO3 (Homo sapiens) (UniProt Q06418).
T1 sequence (whole entry): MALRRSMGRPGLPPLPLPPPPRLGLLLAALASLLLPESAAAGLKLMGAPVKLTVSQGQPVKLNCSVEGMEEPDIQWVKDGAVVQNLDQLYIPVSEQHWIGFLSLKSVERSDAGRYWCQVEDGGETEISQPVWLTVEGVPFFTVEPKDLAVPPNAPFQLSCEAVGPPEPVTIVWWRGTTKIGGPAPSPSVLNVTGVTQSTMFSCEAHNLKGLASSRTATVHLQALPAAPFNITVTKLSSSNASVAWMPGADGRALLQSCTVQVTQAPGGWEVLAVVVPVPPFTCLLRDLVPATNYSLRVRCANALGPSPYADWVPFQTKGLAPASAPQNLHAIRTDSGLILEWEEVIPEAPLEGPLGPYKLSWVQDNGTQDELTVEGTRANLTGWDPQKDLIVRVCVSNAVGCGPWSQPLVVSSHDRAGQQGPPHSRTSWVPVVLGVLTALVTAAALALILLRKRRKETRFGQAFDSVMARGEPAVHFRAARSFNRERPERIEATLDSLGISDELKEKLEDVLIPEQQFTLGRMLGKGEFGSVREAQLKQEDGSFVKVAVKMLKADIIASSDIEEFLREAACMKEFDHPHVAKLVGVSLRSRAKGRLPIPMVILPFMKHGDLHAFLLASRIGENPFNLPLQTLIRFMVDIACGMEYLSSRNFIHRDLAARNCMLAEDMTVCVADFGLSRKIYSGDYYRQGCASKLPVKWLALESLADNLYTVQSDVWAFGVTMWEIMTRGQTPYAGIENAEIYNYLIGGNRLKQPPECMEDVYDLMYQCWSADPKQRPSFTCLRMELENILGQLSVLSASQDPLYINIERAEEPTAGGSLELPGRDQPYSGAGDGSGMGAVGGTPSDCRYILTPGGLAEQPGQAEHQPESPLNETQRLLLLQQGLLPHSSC
The following applies: at 1 µM.

Assay [2] addresses T1, Tyrosine-protein kinase receptor TYRO3 (Homo sapiens). The note with it: at 10 µM.
In assay [3] the target is Ribosomal protein S6 kinase alpha-1 (Homo sapiens) (UniProt Q15418). The note with it: at 1 µM.
For assay [4] the target is unchanged. The following applies: at 10 µM.
Assay [5] concerns the target Ribosomal protein S6 kinase alpha-3 (Homo sapiens) (UniProt P51812). The following applies: at 1 µM.
Assay [6] has the same target. The note with it: at 10 µM.
In assay [7] the target is Ribosomal protein S6 kinase alpha-2 (Homo sapiens) (UniProt Q15349). The following applies: at 1 µM.
The target is the same in assay [8]. The note with it: at 10 µM.
Assay [9] has as its target Ribosomal protein S6 kinase alpha-6 (Homo sapiens) (UniProt Q9UK32). The following applies: at 1 µM.
For assay [10] the target is unchanged. The note with it: at 10 µM.
Assay [11] deals with Mitogen-activated protein kinase 14 (Homo sapiens) (UniProt Q16539). The note with it: at 1 µM.
Assay [12] has the same target. The note with it: at 10 µM.
In assay [13] the target is Mitogen-activated protein kinase 11 (Homo sapiens) (UniProt Q15759). The note with it: at 1 µM.
The target is the same in assay [14]. The following applies: at 10 µM.
Assay [15] deals with T2, Mitogen-activated protein kinase 12 (Homo sapiens) (UniProt P53778).
T2 sequence (whole entry): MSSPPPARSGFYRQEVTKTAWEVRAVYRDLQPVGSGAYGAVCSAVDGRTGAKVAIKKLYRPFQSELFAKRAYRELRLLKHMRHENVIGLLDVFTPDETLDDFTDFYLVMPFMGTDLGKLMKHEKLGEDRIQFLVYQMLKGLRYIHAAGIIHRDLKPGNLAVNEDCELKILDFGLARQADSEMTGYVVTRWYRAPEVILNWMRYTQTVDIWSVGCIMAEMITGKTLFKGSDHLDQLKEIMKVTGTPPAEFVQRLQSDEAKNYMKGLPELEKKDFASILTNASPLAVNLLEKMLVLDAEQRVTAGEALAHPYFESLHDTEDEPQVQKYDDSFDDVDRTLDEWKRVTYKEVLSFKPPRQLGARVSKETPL
The following applies: at 1 µM.

Assay [16] addresses T2, Mitogen-activated protein kinase 12 (Homo sapiens). The following applies: at 10 µM.
In assay [17] the target is T3, Mitogen-activated protein kinase 13 (Homo sapiens) (UniProt O15264).
T3 sequence (whole entry): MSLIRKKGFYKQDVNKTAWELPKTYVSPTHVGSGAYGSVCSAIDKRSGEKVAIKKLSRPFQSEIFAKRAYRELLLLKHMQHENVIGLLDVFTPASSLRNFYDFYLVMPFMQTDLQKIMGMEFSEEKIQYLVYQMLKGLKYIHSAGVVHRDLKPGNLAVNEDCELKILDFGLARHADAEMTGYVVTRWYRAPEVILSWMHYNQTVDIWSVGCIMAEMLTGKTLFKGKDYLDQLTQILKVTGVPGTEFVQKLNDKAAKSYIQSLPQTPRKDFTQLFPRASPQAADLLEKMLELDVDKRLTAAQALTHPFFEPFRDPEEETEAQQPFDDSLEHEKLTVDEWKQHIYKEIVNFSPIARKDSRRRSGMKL
The following applies: at 1 µM.

Assay [18] has as its target T3, Mitogen-activated protein kinase 13 (Homo sapiens). The note with it: at 10 µM.
In assay [19] the target is T4, Serine/threonine-protein kinase Sgk1 (Homo sapiens) (UniProt O00141).
T4 sequence (whole entry): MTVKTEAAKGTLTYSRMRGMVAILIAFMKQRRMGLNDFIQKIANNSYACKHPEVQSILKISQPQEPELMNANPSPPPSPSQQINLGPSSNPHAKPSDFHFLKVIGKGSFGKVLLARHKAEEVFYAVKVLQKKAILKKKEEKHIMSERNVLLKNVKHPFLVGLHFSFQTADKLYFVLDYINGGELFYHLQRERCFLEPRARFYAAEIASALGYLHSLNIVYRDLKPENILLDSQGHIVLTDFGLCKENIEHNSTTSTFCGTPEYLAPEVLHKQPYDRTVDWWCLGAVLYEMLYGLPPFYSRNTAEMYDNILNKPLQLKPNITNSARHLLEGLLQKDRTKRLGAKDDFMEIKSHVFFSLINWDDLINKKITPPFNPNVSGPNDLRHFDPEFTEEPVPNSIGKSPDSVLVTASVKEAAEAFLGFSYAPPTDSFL
The note with it: at 1 µM.

The target of assay [20] is T4, Serine/threonine-protein kinase Sgk1 (Homo sapiens). The following applies: at 10 µM.

Consider seven compounds from ChEMBL document CHEMBL2218924, “A broad activity screen in support of a chemogenomic map for kinase signalling research and drug discovery” (Biochem J, 2013).

Mitogen-activated protein kinase 11 (Homo sapiens), sequence (Q15759 whole entry): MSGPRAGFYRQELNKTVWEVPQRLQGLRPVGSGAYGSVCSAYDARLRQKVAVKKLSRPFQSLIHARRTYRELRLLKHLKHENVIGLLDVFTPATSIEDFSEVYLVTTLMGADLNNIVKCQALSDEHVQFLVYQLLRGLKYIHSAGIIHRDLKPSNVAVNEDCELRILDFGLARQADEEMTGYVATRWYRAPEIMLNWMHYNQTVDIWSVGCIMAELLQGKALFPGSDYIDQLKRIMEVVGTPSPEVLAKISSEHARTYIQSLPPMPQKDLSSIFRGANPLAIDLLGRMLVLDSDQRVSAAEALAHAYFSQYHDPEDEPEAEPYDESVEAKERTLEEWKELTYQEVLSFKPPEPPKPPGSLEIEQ
Ribosomal protein S6 kinase alpha-1 (Homo sapiens), sequence (Q15418 whole entry): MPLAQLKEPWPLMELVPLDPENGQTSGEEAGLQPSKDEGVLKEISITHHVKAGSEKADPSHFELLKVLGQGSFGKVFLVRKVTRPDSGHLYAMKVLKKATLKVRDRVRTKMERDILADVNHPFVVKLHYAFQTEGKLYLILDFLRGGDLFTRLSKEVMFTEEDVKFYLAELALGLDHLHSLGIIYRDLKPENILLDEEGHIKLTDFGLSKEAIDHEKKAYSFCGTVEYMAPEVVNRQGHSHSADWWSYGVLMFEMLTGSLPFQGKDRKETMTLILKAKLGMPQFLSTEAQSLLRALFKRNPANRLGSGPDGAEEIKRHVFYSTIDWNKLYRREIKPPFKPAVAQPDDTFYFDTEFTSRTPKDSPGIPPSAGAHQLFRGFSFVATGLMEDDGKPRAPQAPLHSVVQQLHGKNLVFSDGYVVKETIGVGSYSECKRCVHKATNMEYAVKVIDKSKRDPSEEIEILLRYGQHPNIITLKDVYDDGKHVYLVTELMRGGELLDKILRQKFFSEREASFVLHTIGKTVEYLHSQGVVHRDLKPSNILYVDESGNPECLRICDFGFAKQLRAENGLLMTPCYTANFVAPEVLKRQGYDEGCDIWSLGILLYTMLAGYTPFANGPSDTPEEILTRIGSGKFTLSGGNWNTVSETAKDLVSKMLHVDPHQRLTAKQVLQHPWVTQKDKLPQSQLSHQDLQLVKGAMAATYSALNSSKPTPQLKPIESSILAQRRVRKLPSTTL
Mitogen-activated protein kinase 14 (Homo sapiens), sequence (Q16539 whole entry): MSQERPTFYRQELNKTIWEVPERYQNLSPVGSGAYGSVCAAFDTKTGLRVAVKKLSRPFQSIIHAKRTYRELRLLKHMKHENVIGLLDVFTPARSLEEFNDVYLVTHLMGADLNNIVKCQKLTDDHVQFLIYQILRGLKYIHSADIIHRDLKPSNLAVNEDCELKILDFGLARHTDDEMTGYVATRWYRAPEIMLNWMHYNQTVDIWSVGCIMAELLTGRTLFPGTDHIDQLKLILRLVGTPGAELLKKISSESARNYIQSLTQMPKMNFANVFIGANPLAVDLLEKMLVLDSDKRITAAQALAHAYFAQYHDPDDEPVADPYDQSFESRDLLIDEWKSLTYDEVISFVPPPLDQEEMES
Ribosomal protein S6 kinase alpha-2 (Homo sapiens), sequence (Q15349 whole entry): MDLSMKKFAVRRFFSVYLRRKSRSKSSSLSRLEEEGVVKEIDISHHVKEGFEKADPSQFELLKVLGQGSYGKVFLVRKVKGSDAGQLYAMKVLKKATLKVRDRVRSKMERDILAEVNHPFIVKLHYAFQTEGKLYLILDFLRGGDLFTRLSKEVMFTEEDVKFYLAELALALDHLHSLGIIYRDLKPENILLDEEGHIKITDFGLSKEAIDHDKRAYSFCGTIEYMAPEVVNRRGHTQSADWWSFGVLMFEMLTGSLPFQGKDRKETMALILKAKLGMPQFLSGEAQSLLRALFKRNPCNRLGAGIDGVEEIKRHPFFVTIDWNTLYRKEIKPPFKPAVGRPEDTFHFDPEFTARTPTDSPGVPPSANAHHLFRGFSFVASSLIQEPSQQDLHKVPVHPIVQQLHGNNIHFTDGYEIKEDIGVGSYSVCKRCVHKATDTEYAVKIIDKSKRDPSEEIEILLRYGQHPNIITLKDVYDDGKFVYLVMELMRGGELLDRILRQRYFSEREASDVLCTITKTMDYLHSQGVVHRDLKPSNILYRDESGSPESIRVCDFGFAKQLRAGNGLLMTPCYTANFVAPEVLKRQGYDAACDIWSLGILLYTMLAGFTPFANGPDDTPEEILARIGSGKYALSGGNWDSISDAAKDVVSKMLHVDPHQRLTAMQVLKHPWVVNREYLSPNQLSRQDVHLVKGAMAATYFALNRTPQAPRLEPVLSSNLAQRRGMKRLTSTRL
Ribosomal protein S6 kinase alpha-6 (Homo sapiens), sequence (Q9UK32 whole entry): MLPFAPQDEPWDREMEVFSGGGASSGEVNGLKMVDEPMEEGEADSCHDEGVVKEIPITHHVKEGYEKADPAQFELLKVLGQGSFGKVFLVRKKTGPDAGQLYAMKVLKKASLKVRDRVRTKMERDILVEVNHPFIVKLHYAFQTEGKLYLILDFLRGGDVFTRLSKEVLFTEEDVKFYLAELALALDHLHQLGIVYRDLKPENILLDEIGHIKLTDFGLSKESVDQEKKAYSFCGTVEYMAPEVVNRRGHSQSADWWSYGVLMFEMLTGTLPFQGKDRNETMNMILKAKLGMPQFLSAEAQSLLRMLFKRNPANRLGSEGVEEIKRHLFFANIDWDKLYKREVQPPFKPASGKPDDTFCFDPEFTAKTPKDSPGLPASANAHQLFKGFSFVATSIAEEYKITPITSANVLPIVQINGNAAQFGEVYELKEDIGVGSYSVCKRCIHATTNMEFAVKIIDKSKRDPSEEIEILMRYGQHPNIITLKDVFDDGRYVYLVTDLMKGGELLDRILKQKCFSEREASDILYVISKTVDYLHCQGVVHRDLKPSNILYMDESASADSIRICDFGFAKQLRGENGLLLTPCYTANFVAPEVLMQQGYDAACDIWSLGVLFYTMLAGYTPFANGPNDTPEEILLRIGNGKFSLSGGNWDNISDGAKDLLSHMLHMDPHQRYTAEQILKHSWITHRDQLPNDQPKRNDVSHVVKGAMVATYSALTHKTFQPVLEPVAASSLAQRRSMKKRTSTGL
Ribosomal protein S6 kinase alpha-3 (Homo sapiens), sequence (P51812 whole entry): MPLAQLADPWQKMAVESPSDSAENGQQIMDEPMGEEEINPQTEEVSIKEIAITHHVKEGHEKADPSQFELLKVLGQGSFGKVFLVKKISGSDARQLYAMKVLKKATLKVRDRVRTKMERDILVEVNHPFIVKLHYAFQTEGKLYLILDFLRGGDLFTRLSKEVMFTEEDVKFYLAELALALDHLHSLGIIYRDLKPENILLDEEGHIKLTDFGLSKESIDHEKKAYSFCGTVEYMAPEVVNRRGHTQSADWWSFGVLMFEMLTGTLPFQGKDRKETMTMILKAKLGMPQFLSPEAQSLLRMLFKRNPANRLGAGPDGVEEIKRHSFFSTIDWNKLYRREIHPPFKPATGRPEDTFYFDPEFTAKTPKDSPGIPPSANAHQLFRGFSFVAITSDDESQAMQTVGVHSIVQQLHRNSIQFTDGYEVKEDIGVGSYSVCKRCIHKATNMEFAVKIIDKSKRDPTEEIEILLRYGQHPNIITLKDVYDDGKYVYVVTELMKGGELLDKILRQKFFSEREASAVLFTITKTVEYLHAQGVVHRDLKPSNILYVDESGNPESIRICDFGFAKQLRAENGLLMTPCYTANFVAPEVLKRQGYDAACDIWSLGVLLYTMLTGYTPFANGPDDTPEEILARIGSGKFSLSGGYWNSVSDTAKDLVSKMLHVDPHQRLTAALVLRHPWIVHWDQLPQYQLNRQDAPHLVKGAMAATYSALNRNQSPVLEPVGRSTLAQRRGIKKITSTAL

In the case of `O=[N+]([O-])/C=C/c1ccc2c(c1)OCO2`, the residual activity in assay [1] was 100%; in assay [2], 111%; in [3] it was 137%; in assay [4], 106%; in assay [5], 118%; in [6], 100%. The residual activity in assay [7] was determined as 105%; in assay [8], 94%; in assay [9], 128%; in [10] it was 94%; in assay [11] it was 93%; in [12] it was 105%. Besides, the residual activity in assay [13] is 102%; in [14], 110%; in assay [15] it was 107%; in assay [16], 99%; in assay [17], 103%; in assay [18], 98%. Moreover, the residual activity turned out to be 76% in assay [19] and 105% in [20].

For the compound `COc1ccc(S(=O)(=O)N(CCO)c2ccccc2CN(C)C/C=C/c2ccc(Cl)cc2)cc1`, the residual activity in assay [15] was found to be 99%; in assay [16] it was 95%.

Take `O=C1NC(=O)c2c1c1c3ccccc3n3c1c1c2c2ccccc2n1C1CCC3O1`: the residual activity worked out at 13% in [3]; 7% in assay [4]; 11% in assay [5]; 3% in [6]; 8% in assay [7]; 8% in [8]. Moreover, the residual activity in [9] was 9%; in [10], 17%; in [19] it was 53%; in assay [20], 43%.

`CCOc1cc2ncnc(Nc3cccc(Br)c3)c2cc1OCC`: the residual activity in [15] was found to be 103%; in assay [16], 98%.

With `COc1cc2ncnc(Nc3ccc(OCc4ccccc4)cc3)c2cc1OC`, the residual activity is 41% in assay [1]; 60% in assay [2]; 106% in assay [3]; 83% in assay [4]; 52% in assay [5]; 46% in assay [6]. The residual activity in [7] is 110%; in assay [8], 72%; in [9] it was 106%; in [10], 133%; in [11], 102%; in assay [12], 106%. Besides, the residual activity in assay [13] came to 107%; in [14] it was 102%; in assay [15], 111%; in [16], 115%; in [17], 127%; in assay [18], 109%. Further, the residual activity was 115% in [19] and 80% in assay [20].

Turning to `CC(C)(C)c1cc(C=C(C#N)C#N)cc(Br)c1O`, the residual activity in assay [1] turned out to be 112%; in assay [2] it was 104%; in [3] it was 111%; in [5] it was 100%; in [6], 78%; in assay [7], 106%. The residual activity turned out to be 82% in assay [8]; 98% in [9]; 106% in [10]; 107% in [11]; 112% in [12]; 110% in [13]. Moreover, the residual activity came to 101% in assay [14], 107% in assay [15], 110% in [16] and 101% in assay [17].

Consider `CCn1cnc2c(Nc3cccc(Cl)c3)nc(N[C@@H]3CCCC[C@@H]3N)nc21`, for which the residual activity in assay [1] turned out to be 93%; in assay [2], 50%; in assay [3], 67%; in assay [4] it was 16%; in assay [5], 28%; in assay [6] it was 4%. In addition, the residual activity turned out to be 30% in [7]; 5% in [8]; 24% in [9]; 7% in assay [10]; 90% in assay [11]; 61% in [12]. The residual activity stood at 94% in [13]; 76% in [14]; 94% in [16]; 81% in [18]; 91% in assay [19]; 90% in assay [20].
